Measured values: ChEMBL document CHEMBL3988442, “University of Dundee, Small-Polar-MMV Screening Library” (2021)

How the values were obtained:
[1] = molecular target: T1, Aspartate--tRNA(Asp/Asn) ligase (Mycobacterium tuberculosis (strain ATCC 25618 / H37Rv)) (UniProt P9WFW3); experiment: Assay for Asp RNA synthetase-1 from Mycobacterium tuberculosis; format: functional; parameters: scale not given: direction of the effect not stated beside the values; settings: 30 µM; also: in the data most compounds retested in dose-response had high values
T1 sequence (whole entry): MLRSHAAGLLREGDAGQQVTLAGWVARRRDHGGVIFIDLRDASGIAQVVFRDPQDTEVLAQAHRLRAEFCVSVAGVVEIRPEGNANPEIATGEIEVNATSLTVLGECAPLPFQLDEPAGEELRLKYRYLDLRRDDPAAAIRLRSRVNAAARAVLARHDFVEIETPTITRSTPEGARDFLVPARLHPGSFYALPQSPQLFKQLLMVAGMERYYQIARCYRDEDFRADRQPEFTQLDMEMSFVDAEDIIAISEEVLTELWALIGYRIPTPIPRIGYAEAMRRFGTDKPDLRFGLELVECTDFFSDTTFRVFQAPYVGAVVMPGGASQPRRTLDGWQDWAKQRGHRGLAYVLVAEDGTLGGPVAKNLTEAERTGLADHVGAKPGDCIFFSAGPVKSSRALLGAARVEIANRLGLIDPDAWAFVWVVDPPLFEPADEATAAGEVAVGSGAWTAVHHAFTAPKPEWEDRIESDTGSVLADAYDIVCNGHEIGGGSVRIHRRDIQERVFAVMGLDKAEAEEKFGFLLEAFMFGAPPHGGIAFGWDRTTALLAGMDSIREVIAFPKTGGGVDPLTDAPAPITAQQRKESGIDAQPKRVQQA

[2] = molecular target: Shiga toxin 2 (Escherichia coli O157:H7) (UniProt P09385+P09386); experiment: E. coli 0.157:H7 Shiga Toxin SOP - stx2 screening assay; format: functional; parameters: scale not given: direction of the effect not stated beside the values; settings: 30 µM

Structure (SMILES): Cc1cccc(OCCC(=O)N(C)CCNS(C)(=O)=O)c1C
- Percent Effect [1]: 0.299%
- Percent Effect [2]: 6.1%

Structure (SMILES): CC(C)(C)NC(=O)NC(=O)CNC(C)(C)c1ccc2c(c1)OCCO2
- Percent Effect [1]: 0.459%
- Percent Effect [2]: 41.7%

Structure (SMILES): CCOCC1CN(C)Cc2cnn(CC3CCCC3)c21 (stereo unspecified)
- Percent Effect [1]: -2.58%
- Percent Effect [2]: -8.48%

Structure (SMILES): O=C(CN1CCOC(Cn2cccn2)C1)Nc1nccs1 (stereo unspecified)
- Percent Effect [1]: -4.87%
- Percent Effect [2]: -17.3%

Structure (SMILES): COc1ccccc1C(O)CNC(=O)NCc1cccnc1OC (stereo unspecified)
- Percent Effect [1]: -0.742%
- Percent Effect [2]: 9.52%

Structure (SMILES): Cn1cc(C2CCCN2Cc2csc(C(C)(C)C)n2)cn1 (stereo unspecified)
- Percent Effect [1]: -4.83%
- Percent Effect [2]: -11.7%

Structure (SMILES): O=C(CCN1C(=O)CCC1=O)Nc1cnn(-c2ccccc2Cl)c1
- Percent Effect [1]: 2.85%
- Percent Effect [2]: 1.3%

Structure (SMILES): Cc1c[nH]cc1C(=O)N1CCN(CCc2cccs2)CC1
- Percent Effect [1]: -4.34%
- Percent Effect [2]: -33.2%

Structure (SMILES): Cc1ccc(CN2CCc3ncnc(-c4ccc(F)cc4)c3CC2)o1
- Percent Effect [1]: 5.12%
- Percent Effect [2]: -19.5%

Structure (SMILES): Cn1c(C(F)(F)F)nn(CCNC(=O)c2cnc3ccccc3n2)c1=O
- Percent Effect [1]: -7.1%
- Percent Effect [2]: -21.4%

Structure (SMILES): Cc1nn(C)c(N(C)C)c1CNCc1cccc(CN(C)C(C)C)c1
- Percent Effect [1]: 2.27%
- Percent Effect [2]: 5.42%

Structure (SMILES): Cc1nc(CN2CCN(C(=O)COCc3ccccc3)CC2)no1
- Percent Effect [1]: -0.353%
- Percent Effect [2]: -1.66%

Structure (SMILES): COc1ccccc1OCC(=O)Nc1ncccc1OC(F)F
- Percent Effect [1]: 3.04%
- Percent Effect [2]: -12%

Structure (SMILES): Cc1nccn1C1CCCN(C(=O)c2cc(O)nc3ccccc23)C1 (stereo unspecified)
- Percent Effect [1]: 1.77%
- Percent Effect [2]: 5.42%

Structure (SMILES): Cc1ccoc1-c1nnc(CNCCn2cccn2)o1
- Percent Effect [1]: 0.914%
- Percent Effect [2]: -39.9%

Structure (SMILES): O=S(=O)(CCNC1CCc2ncnn2C1)c1ccccc1 (stereo unspecified)
- Percent Effect [1]: 1.06%
- Percent Effect [2]: -24.1%

Structure (SMILES): COCCn1nc(C(=O)N(C)Cc2cnn(C)c2)ccc1=O
- Percent Effect [1]: -3.74%
- Percent Effect [2]: 9.25%

Structure (SMILES): CN1CCN(c2ncccc2CNc2ncccc2C#N)CC1
- Percent Effect [1]: 3.68%
- Percent Effect [2]: 2.01%
